Bioassay records from PubChem BioAssay.
The list is not random: actives were taken first. Their share in the collection is about 3.1%.
PLK1 PBD inh = qHTS for Inhibitors of PLK1-PDB (polo-like kinase 1 - polo-box domain): Primary Screen | AID 720504, 2013 | 360,000 tested, 2.8% active | Plk1 PBD binding of FITC phosphopeptide, fluorescence polarization | Potency, µM, inactives show max response, negative = inhibition, usual class: inhibitors; also: potency is read from the fitted curve at half-maximal effect; series mostly up to about 57 µM; % is scaled to controls: 0 for no effect and ±100 for the full control effect; nearly all actives have a fitted effect of over 65% in size
Vif-APOBEC3G blk = qHTS for Inhibitors of Vif-A3G Interactions: qHTS. Potency, µM (series often up to 46.1 µM), for inactives: at the highest dose activity, negative = active, actives largely listed as inhibitors. 410,000 tested, 0.076% active. HeLa A3G-eYFP + Vif (tagged APOBEC3G with the HIV-1 protein that degrades it), YFP fluorescence, overnight. DNA dC->dU-editing enzyme APOBEC-3G (Homo sapiens), Q9HC16. AID 602310, 2012; also: potency is read from the fitted curve at half-maximal effect; % is scaled to controls: 0 for no effect and ±100 for the full control effect; nearly all actives have a fitted effect of over 60% in size
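Read-out is eYFP fluorescence (Ex 488/Em 500-530) from Vif-expressing HeLa A3G-eYFP cells; more signal means A3G escaped Vif-mediated degradation. Cells plated overnight, compound pinned in, incubated overnight at 37 deg C.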
VDR inhibitor = Inhibitors of the vitamin D receptor (VDR): qHTS; Vitamin D3 receptor (Homo sapiens), P11473; VDR-SRC2-3 peptide fluorescence polarization, 2 h; AID 504847, 2011; Potency, µM, inactives show max response, negative = inhibition, most hits filed as inhibitors; 400,000 tested, 0.93% active; also: potency is read from the fitted curve at half-maximal effect; % is scaled to controls: 0 for no effect and ±100 for the full control effect
Target sequence (P11473 whole entry, looked up): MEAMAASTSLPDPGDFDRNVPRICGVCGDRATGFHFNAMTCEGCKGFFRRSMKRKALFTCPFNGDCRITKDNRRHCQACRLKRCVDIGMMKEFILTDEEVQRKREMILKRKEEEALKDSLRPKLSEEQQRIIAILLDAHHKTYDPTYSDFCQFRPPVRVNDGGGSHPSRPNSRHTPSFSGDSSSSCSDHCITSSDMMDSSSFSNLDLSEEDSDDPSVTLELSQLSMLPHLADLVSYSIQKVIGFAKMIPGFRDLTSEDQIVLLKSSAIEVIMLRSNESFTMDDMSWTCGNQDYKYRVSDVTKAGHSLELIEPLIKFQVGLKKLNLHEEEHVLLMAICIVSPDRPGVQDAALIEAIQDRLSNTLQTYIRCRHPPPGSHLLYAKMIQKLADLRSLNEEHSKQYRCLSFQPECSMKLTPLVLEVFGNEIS
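Fluorescence polarization assay of small-molecule disruption of VDR binding to coregulator peptide SRC2-3. Compounds and controls pin-transferred, then read after 2 h incubation at ambient room temperature.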
Vif-A3F inh = qHTS for Inhibitors of Vif-A3F Interactions: qHTS | AID 602313, 2012 | 390,000 tested, 0.2% active | Potency, µM (top dose mostly 46.1 µM), inactives show top-dose activity, negative = active | HeLa A3F-eYFP + Vif (tagged APOBEC3F with the HIV-1 protein that degrades it), YFP fluorescence increase; also: potency is read from the fitted curve at half-maximal effect; % of control where 0% means no effect; nearly all actives have a fitted effect of over 65% in size
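HeLa cells stably expressing Vif plus C-terminally eYFP-tagged A3F were seeded, incubated overnight at 37 deg C, dosed with compound, incubated overnight again at 37 deg C. Yellow fluorescence (Ex 488/Em 500-530) reported blocked Vif-mediated A3F-eYFP degradation.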
TSHR antag = Antagonists of the Thyroid Stimulating Hormone Receptor: HTS campaign | activity change, negative = inhibition, % at 11.5 µM | 330,000 tested, 0.2% active | Thyrotropin receptor (Homo sapiens), P16473 | AID 504810, 2011 | TSHR-expressing cells, TSH-stimulated cAMP HTRF, 2 h; active compounds read low;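 active = activity change below a set negative limit, meaning inhibition stronger than a set level, cut at about -70% in these data; inconclusive = activity change between two set negative limits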; also: % is scaled to controls: 0 for no effect and ±100 for the full control effect
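TSHR-expressing cells, 200/well, pre-treated with compound, then stimulated with EC80 TSH (4nM final) for 2 hours at 37 deg C. cAMP measured by competitive HTRF: anti-cAMP cryptate antibody in lysis buffer plus cAMP-d2, read after 30 minutes at room temperature.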
USP1-UAF1 confirm = Inhibitors of USP1/UAF1: Hit Validation in Primary Assay; 50 tested, 50% active; shares compounds with VDR inhibitor; AID 540327, 2011; Potency, µM (doses to about 56.8 µM), for inactives: top-dose activity change, negative = inhibition, hits mostly inhibitors; Ub-Rhodamine cleavage, fluorescence kinetic read
VDR confirm = qHTS for Inhibitors of the vitamin D receptor (VDR): Hit Validation in Primary Screen; Potency, µM, actives largely listed as inhibitors; shares compounds with VDR inhibitor; VDR-coactivator inhibition assay, qHTS confirmation; AID 602199, 2012; 840 tested, 89% active; also: potency is read from the fitted curve at half-maximal effect
VDR FP fluor = qHTS for Inhibitors of the vitamin D receptor (VDR): Hit Validation using a Fluorescein Assay. VDR-coactivator binding, fluorescein fluorescence polarization. shares compounds with VDR inhibitor. AID 602200, 2012. 840 tested, 48% active. Potency, µM (titrated, usually from 57.1 µM), without a hit: top-dose activity change, negative = inhibition, most hits filed as inhibitors; also: potency is read from the fitted curve at half-maximal effect
VDR bla = qHTS for Inhibitors of the vitamin D receptor (VDR): Hit Validation using a Beta-Lactamase Assay. shares compounds with VDR inhibitor. VDR beta-lactamase reporter cells, FRET ratio; cells co-treated with VDR agonist LG190178. Potency, µM (highest dose often 46.1 µM), for the others: at the highest dose activity change, negative = inhibition, usual class: inhibitors. 840 tested, 23% active; also: potency is read from the fitted curve at half-maximal effect; % is scaled to controls: 0 for no effect and ±100 for the full control effect
VDR cytotox = qHTS for Inhibitors of the vitamin D receptor (VDR): Hit Validation using a Cytotoxicity Assay. Potency, µM (doses to about 48.3 µM), inactives show at the top dose activity change, negative = cytotoxicity, usual class: cytotoxic. AID 602204, 2012. shares compounds with VDR inhibitor. 840 tested, 18% active. cytotoxicity counter-screen, cell viability, qHTS;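 also: potency is read from the fitted curve at half-maximal effect; plate controls were DMSO for no effect and high-concentration cycloheximide for full effect; nearly all actives have a fitted effect of over 75% in size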
* = called active by the depositor; ? = inconclusive; . = no result shown. Unless noted, calls follow the shape of the dose curve; as a rule, active = well fitted curve in the direction sought with a large enough effect; inconclusive = small, poorly fitted or top-dose-only effect, or another doubt; inactive = no such curve, though single readings can be large; an effect the other way counts as inactive or inconclusive.

SMILES	PLK1 PBD inh	Vif-APOBEC3G blk	VDR inhibitor	Vif-A3F inh	TSHR antag	VDR confirm	VDR FP fluor	VDR bla	VDR cytotox	others
Cc1ccc(C2CC(=O)Oc3ccc(C(C)(C)C)cc32)cc1 (stereo not given)	.	.	-1%	.	.	.	.	.	.
CC(=O)Nc1ccc(NC(=O)CSc2nc3nc(-c4cccs4)cc(C(F)(F)F)c3c(=O)[nH]2)cc1	?	-10%	-13%	-17%	1	.	.	.	.
O=C(O)c1cc(/C=C/C(=O)c2cc(F)ccc2O)c2c(c1)COCO2	?	-5%	25µM*	?	-6	6.7*	?	27%	?
c1ccc(OCc2nn3c(Cn4nnc5ccccc54)nnc3s2)cc1	12µM*	-2%	?	-2%	7	22*	8.9µM*	2%	-14%
O=C(NC(=S)Nc1ccc2c(c1)OCCO2)c1ccccc1F	-2%	-1%	23%	-28%	-8	.	.	.	.
CNC(=O)Cc1nc2ccccc2n1CC(=O)Nc1cc(C)cc(C)c1	-6%	-1%	-11%	8%	-3	.	.	.	.
CCOc1cc2ccccc2cc1C(=O)OCC(=O)Nc1ccc(Br)cc1	.	1%	.	.	.	.	.	.	.
Cc1cccc(C(=O)Nc2nnc(S(=O)(=O)N(C)Cc3ccc(Cl)cc3)s2)c1	.	0%	-10%	7%	.	.	.	.	.
O=C(Nc1ccc(OC(F)F)cc1)c1nc(S(=O)(=O)Cc2ccccc2F)ncc1Cl	.	-8%	.	.	.	6.3*	4µM*	16µM*	17µM*
CCOC(=O)C1=C(Cc2ccc(Cl)cc2)C(=O)c2ccccc2C1=O	4.7µM*	?	6.3µM*	28µM*	1	1.8*	?	23µM*	?
CN1C(=O)/C(=C/c2cccc([N+](=O)[O-])c2)C(=O)N1c1ccccc1	2.4µM*	-25%	32µM*	-5%	-2	13*	?	-7%	-3%
COC(=O)c1ccccc1NC(=O)c1nc(S(=O)(=O)Cc2ccccc2)ncc1Cl	?	0%	?	2%	-19	3.2*	3.2µM*	9.2µM*	21µM*
C/C=C/C(=O)N1CC2(CC(c3cccc(NC(=O)CCCCC)c3)=NO2)C[C@H]1C(N)=O (stereo not given in full)	.	.	.	.	4	.	.	.	.
O=C(O)c1ccnc2c(O)cccc12	.	.	.	.	23	.	.	.	.
CC1CCN(S(=O)(=O)c2ccc3c(c2)N(CC(=O)N2CCN(c4ccccc4)CC2)C(=O)CO3)CC1	.	-54%	7%	-5%	.	.	.	.	.
CS(=O)(=O)c1nc(-c2ccccc2)cc(C(F)(F)F)n1	24µM*	-7%	?	-14%	-47	8.9*	4.5µM*	18µM*	24µM*
O=C(O)Cn1c(O)c(C2=c3ccccc3=NC2=O)sc1=O	-23%	-1%	10µM*	2%	20	13*	?	14%	10%
CN(C)Cc1nc2ccccc2c(=O)n1CC#N	-8%	2%	-5%	5%	10	.	.	.	.
Cc1ccc(C(c2cc(Cl)c3cccnc3c2O)N2CCN(C)CC2)cc1 (stereo not given)	1.5µM*	-23%	45µM*	?	28	19*	?	-28%	?
CC(C)c1ccc(/C=C/c2[nH]c(=O)[nH]c(=O)c2[N+](=O)[O-])cc1	-6%	-26%	22µM*	-23%	9	3.8*	?	?	29%
CCOC(=O)c1c(C2COc3ccccc3O2)csc1NC(=O)c1ccco1 (stereo not given)	2.5µM*	4%	?	0%	12	?	2.2µM*	-25%	-4%
O=C(NCc1ccccc1)NC1(C(=O)N2CCCC2)CCCCC1	2%	0%	11%	7%	2	.	.	.	.
Cc1ccc(C(=O)N2C(=S)C(c3ccc(F)cc3)=NC23CCN(C)CC3)cc1	24µM*	-26%	?	-18%	-6	18*	22µM*	26µM*	?
CCOC(=O)c1c(N)nn(C(=O)C(C)(C)C)c1-c1ccccc1	0%	0%	-5%	-2%	7	.	.	.	.
COCc1[nH]nc2c1C(c1ccc(OC)c(OC)c1)C(C#N)=C(N)O2 (stereo not given)	-13%	1%	-4%	.	-1	.	.	.	.
SMILES	PLK1 PBD inh	Vif-APOBEC3G blk	VDR inhibitor	Vif-A3F inh	TSHR antag	VDR confirm	VDR FP fluor	VDR bla	VDR cytotox	others
CNCC(=O)c1c[nH]c2ccccc12	.	1%	.	.	.	.	.	.	.
COc1ccc(S(=O)(=O)Cc2ccc(C(=O)O)o2)cc1	-1%	6%	20%	-8%	-2	.	.	.	.
CSCC[C@H](NC(=O)[C@H](Cc1ccccc1)NC(=O)[C@H](Cc1cnc[nH]1)NC(=O)CNC(=O)[C@@H](NC(=O)[C@H](C)NC(=O)[C@H](Cc1c[nH]c2ccccc12)NC(=O)[C@H](CCC(N)=O)NC(=O)[C@@H]1CCCN1C(=O)[C@@H](NC(=O)[C@@H]1CCC(=O)N1)C(C)C)C(C)C)C(N)=O	.	.	8%	.	.	.	.	.	.
CCc1nc2ccc(C(=O)NCc3ccccc3C)cc2nc1CC	.	-1%	19%	1%	.	.	.	.	.
O=C([C@@H]1CC=C[C@@H]2CCN(C3CC3)C(=O)[C@@H]21)N1CCOCC1	.	1%	.	.	.	.	.	.	.
COc1ccccc1CNc1cc(-c2ccoc2)ncn1	.	.	16µM*	.	.	?	-5%	5%	10%
O=C(Nc1cccc2ccccc12)c1ccc(F)cc1	-5%	-2%	-1%	21%	0	.	.	.	.
Fc1ccc(N=C2NN=C(c3cc(F)ccc3F)CS2)cc1	?	-8%	32µM*	-6%	0	?	?	4%	?
